About 83,000 compounds went through this panel and 20% of them were active in at least one assay; those are over-represented in the sample as a whole.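 Cells were grown in 96-well plates and exposed to the test compound at a single concentration for 48 hours; results are reported as percent growth, with values below 10 considered active.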 The source made the active and inactive calls.
Assays:
Test in all cases: NCI-60 one-dose screen, 48 h (100 = growth as untreated, 0 = no growth, -100 = all killed)
Settings in all cases: 10 µM unless noted
SK-MEL-2 melanoma = test system: SK-MEL-2 melanoma
EKVX NSCLC = test system: EKVX NSCLC
SN12C renal = test system: SN12C renal
UO-31 renal = test system: UO-31 renal
TK-10 renal = test system: TK-10 renal
ACHN renal = test system: ACHN renal
CAKI-1 renal = test system: CAKI-1 renal
A498 renal = test system: A498 renal
CCRF-CEM leukemia = test system: CCRF-CEM leukemia
MOLT-4 leukemia = test system: MOLT-4 leukemia

Measured: growth

CC(O)c1cccc(/C(N)=N/C(N)=N/c2nc3ccccc3s2)c1 (stereo not given)
inactive: SK-MEL-2 melanoma 107% | EKVX NSCLC 91.9% | SN12C renal 86.9% | UO-31 renal 89.2% | TK-10 renal 133% | ACHN renal 86.6% | CAKI-1 renal 101% | A498 renal 90.7% | CCRF-CEM leukemia 84% | MOLT-4 leukemia 83.9%

Clc1ccc(CSc2nnc(-c3ccc(Cl)cc3)n2-c2ccccc2)cc1
inactive: SK-MEL-2 melanoma 85.9% | EKVX NSCLC 86.6% | SN12C renal 82.9% | UO-31 renal 68.2% | TK-10 renal 93.3% | ACHN renal 55.5% | CAKI-1 renal 62.9% | A498 renal 68% | CCRF-CEM leukemia 97.4% | MOLT-4 leukemia 92%

O=S(=O)(Oc1ccc(-c2cn3ccoc3n2)cc1)c1cccc(C(F)(F)F)c1
inactive: SK-MEL-2 melanoma 104% | EKVX NSCLC 102% | SN12C renal 96.2% | UO-31 renal 93.1% | TK-10 renal 85.4% | ACHN renal 102% | CAKI-1 renal 86.9% | A498 renal 88.8% | CCRF-CEM leukemia 106% | MOLT-4 leukemia 103%

O=C(CSc1nc2ccccc2c(=O)n1-c1ccc(Cl)c(Cl)c1)Nc1ccc(S(=O)(=O)Nc2ccc(Cl)nn2)cc1
inactive: SK-MEL-2 melanoma 103% | EKVX NSCLC 94.5% | SN12C renal 96.4% | UO-31 renal 79.8% | TK-10 renal 118% | ACHN renal 95.3% | CAKI-1 renal 82.1% | A498 renal 103% | CCRF-CEM leukemia 97% | MOLT-4 leukemia 97.2%

CCN(CC)c1ccc(/C=N/NC(=O)c2ccc(S(N)(=O)=O)cc2)cc1
inactive: SK-MEL-2 melanoma 38.7% | EKVX NSCLC 23.6% | SN12C renal 35.9% | UO-31 renal 13.3% | TK-10 renal 42.9% | ACHN renal 14.6% | CAKI-1 renal 23% | A498 renal 44.3% | CCRF-CEM leukemia 15.4% | MOLT-4 leukemia 14.2%

O=C(/C=C/c1cccc(Br)c1)c1cccc(OCCCCOc2cccc(C(=O)/C=C/c3cccc(Br)c3)c2)c1
inactive: SK-MEL-2 melanoma 104% | EKVX NSCLC 101% | SN12C renal 99.7% | UO-31 renal 91.4% | TK-10 renal 115% | ACHN renal 101% | CAKI-1 renal 100% | A498 renal 113% | CCRF-CEM leukemia 105% | MOLT-4 leukemia 90.4%

CCOC(=O)C(=O)Nc1ccc2c(ccn2C(=O)c2cccc(F)c2)c1
active: CCRF-CEM leukemia 2.8%
inactive: SK-MEL-2 melanoma 99.8% | EKVX NSCLC 82.8% | SN12C renal 101% | UO-31 renal 88.2% | TK-10 renal 97.6% | ACHN renal 80.2% | CAKI-1 renal 92.7% | A498 renal 84.2% | MOLT-4 leukemia 107%

O=C(CCCCCCNC(=O)C(O)(O)C(F)(F)F)Nc1ccc(-c2ccccc2)cc1
inactive: EKVX NSCLC 34.2% | SN12C renal 14.6% | CCRF-CEM leukemia 23.6% | MOLT-4 leukemia 14.1%
active: SK-MEL-2 melanoma -37.4% | UO-31 renal -1.11% | TK-10 renal 5.83% | ACHN renal -18.3% | CAKI-1 renal 2.61% | A498 renal -7.85%

Cc1ccc(-c2nc(SCC(=O)c3ccccc3)nc(Nc3ccc(S(N)(=O)=O)cc3)c2C#N)cc1
inactive: SK-MEL-2 melanoma 95.7% | EKVX NSCLC 99.8% | SN12C renal 63% | UO-31 renal 74.9% | TK-10 renal 67.5% | ACHN renal 89.7% | CAKI-1 renal 51.5% | A498 renal 104% | CCRF-CEM leukemia 82% | MOLT-4 leukemia 86.5%

CN(C)CC(=O)Nc1nc(-c2cccc(NS(=O)(=O)c3cccc4c(N(C)C)cccc34)c2)cs1
inactive: SK-MEL-2 melanoma 94.1% | EKVX NSCLC 68.9% | SN12C renal 75.3% | UO-31 renal 70.4% | TK-10 renal 107% | ACHN renal 88.2% | CAKI-1 renal 78.8% | A498 renal 101% | CCRF-CEM leukemia 83.7% | MOLT-4 leukemia 80.4%

O=C(/C=C/c1ccc(F)cc1)Nc1cccc2cccnc12
inactive: SK-MEL-2 melanoma 107% | EKVX NSCLC 91.4% | SN12C renal 101% | UO-31 renal 84.1% | TK-10 renal 147% | ACHN renal 105% | CAKI-1 renal 91.4% | A498 renal 114% | CCRF-CEM leukemia 105% | MOLT-4 leukemia 105%

CN1CCN(Cc2ccc(NC(=O)c3cncc(C#Cc4cnc5ccc(OCC6COC6)nn45)c3)cc2C(F)(F)F)CC1
active: SK-MEL-2 melanoma -78.4% | EKVX NSCLC -71.6% | SN12C renal -30.6% | UO-31 renal -92.3% | TK-10 renal -82.2% | ACHN renal -96.5% | CAKI-1 renal -92.8% | A498 renal -93.7% | CCRF-CEM leukemia -8.07% | MOLT-4 leukemia 1.49%

COc1ccc([C@@H]2C(=O)N(c3cc(OC)c(OC)c(OC)c3)[C@H]2c2ccc(OC)c(O)c2)cc1
inactive: SK-MEL-2 melanoma 21.3% | EKVX NSCLC 48.4% | SN12C renal 27.3% | UO-31 renal 25.4% | TK-10 renal 113% | ACHN renal 28.3% | CAKI-1 renal 21% | CCRF-CEM leukemia 21.5% | MOLT-4 leukemia 16%
active: A498 renal -28.5%

O=C(/C=C/c1cccc(C(F)(F)F)c1)Nc1cccc(C(F)(F)F)c1
inactive: SK-MEL-2 melanoma 76.8% | EKVX NSCLC 50.1% | SN12C renal 83.1% | UO-31 renal 47.7% | TK-10 renal 53.5% | ACHN renal 70.1% | CAKI-1 renal 34.1% | A498 renal 54.3% | CCRF-CEM leukemia 31.7% | MOLT-4 leukemia 35.8%

From PubChem BioAssay (NCI)
